Inconclusive results are not listed. Unmarked numbers belong to inactive results. Active and inactive are the calls of the source. The call rests on the fitted dose curve; in most records, active means well fitted cell-killing curve with a large enough effect; inconclusive means small, poorly fitted or top-dose-only effect, or effect the other way; inactive means flat fitted curve, though single readings scatter. Where a SMILES comes first, the peptide text is derived from it.
Tested on: Es-2
Test: Primary qHTS to identify gynecologic anti-cancer compounds using libraries of approved drugs and bioactive compounds (AID 1345084); further: nearly all actives have a fitted effect of over 55% in size
Conditions: Gynecologic cancer cell panel viability, ATPlite luminescence, 48 h; series mostly up to 57.5 µM; activity change, negative = cytotoxicity: at the top concentration
In short: (§1)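 Cells, 1,000 per well, were allowed to settle for 16 h at 37 C before compound addition. Five concentrations were tested for 48 h, and viability was read by ATPlite luminescence after 15 min at room temperature.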
On the % scale 0 is the no-effect control and ±100 the full control effect.

In the case of C=CC(C)(C)O[C@@H]1O[C@H](CO[C@@H]2OC[C@](O)(CO)[C@H]2O)[C@@H](O)[C@H](O)[C@H]1O, the “activity change, negative = cytotoxicity” value is reported as 1.96% [at 38.5 µM].

First: COC(=O)[C@@H]1C2CC3c4[nH]c5ccccc5c4CCN3CC2CC[C@@H]1O (stereo partly drawn)
Second: FC(F)(F)c1cc(C(F)(F)F)c2ccc3nc(-c4nnco4)cn3c2n1
The “activity change, negative = cytotoxicity” value of the first is lower: 2.44% for the first, 8.85% for the second.

With COC(=O)C1=COC(OC2OC(CO)C(O)C(O)C2O)C2C1CC(OC(=O)C(O)CC(=O)O)C2C (stereo not drawn) the “activity change, negative = cytotoxicity” value was 7.68% [at 25.3 µM].

Tested on: HeLa
Test: as above
Conditions: Gynecologic cancer cell panel viability, ATPlite luminescence, 48 h; series mostly up to 57.5 µM; activity change, negative = cytotoxicity: at the top concentration
In short: as §1

First: Nc1nc(CC(=O)Nc2ccc(CCNCC(O)c3ccccc3)cc2)cs1 (stereo not drawn)
Second: COc1ccc([C@@H]2N[C@H](C(=O)O)Cc3c2[nH]c2ccccc32)cc1CN1CCN(c2ccccc2F)CC1
The “activity change, negative = cytotoxicity” value of the first is lower: 1.48% for the first, 17.4% for the second.

Compared with CC(C)(C)c1cc(CN2CCN(CC(O)c3ccc(Cl)cc3)CC2)cc(C(C)(C)C)c1O (stereo not drawn), Cc1cn2c(N)c(Cl)cc(C(=O)NCC3CCN(CC(C)C)CC3)c2n1 is lower in “activity change, negative = cytotoxicity” value: 10.2% for the first, -1.27% for the second.

Compared with CC[C@@H](c1ccc(F)c(F)c1)n1c(C(=O)OC)c(-c2ccno2)[nH]c1=S, C=Cc1cc(O)cc2nc(-c3ccc(O)c(F)c3)oc12 is lower in “activity change, negative = cytotoxicity” value: 8.25% for the first, -14.7% for the second.

Going from Cc1cc(N2CCCCC2)nc2ccccc12 to O=C1N(CC2CCCCN2)CCN1c1ccccc1 (stereo not drawn), the “activity change, negative = cytotoxicity” value rises from 9.53% to 15.5%.

Going from Cc1cc(Nc2ncc(Cl)c(Nc3ccccc3S(=O)(=O)C(C)C)n2)c(OC(C)C)cc1C1CCNCC1 to O=S(=O)(NC1CCNCC1)c1cc(S(=O)(=O)c2ccccc2)ccc1C(F)(F)F, the “activity change, negative = cytotoxicity” value rises from -20.5% to 30.8%.

Compared with Cc1nnc(C(C)C)n1C1CC2CCC(C1)N2CC[C@H](NC(=O)C1CCC(F)(F)CC1)c1ccccc1 (stereo partly drawn), CCOC(=O)N1CCC(NCCNC(=O)c2ccccc2C)CC1 is lower in “activity change, negative = cytotoxicity” value: 0.824% for the first, -5.98% for the second.

Going from Cc1nn(C)c2c1C(c1ccc(C(F)(F)F)cc1)C(C#N)=C(N)O2 (stereo not drawn) to COC1=CC(=O)O[C@@H](/C=C/c2ccccc2)[C@@H]1O, the “activity change, negative = cytotoxicity” value falls from 18% to 13.6%.

Compared with CC1NC(=O)CNC(=O)C(C(C)C)NC(=O)C2CCCN2C(=O)C(C(C)C)NC(=O)C(Cc2c[nH]c3ccccc23)NC1=O (stereo not drawn) (cyclo(GAWVPV); configuration not given here), COc1ccc(C(=O)O[C@H]2CC(C)=CC[C@@]3(C)[C@@H](OC(C)=O)C[C@@](O)(C(C)C)[C@H]23)cc1 is higher in “activity change, negative = cytotoxicity” value: -14.5% [at 25.3 µM] for the first, 4.8% [at 25.3 µM] for the second.

Going from CC1CCC2(C(=O)OC3OC(CO)C(O)C(O)C3O)CCC3(C)C(=CCC4C5(C)CC(O)C(O)C(C)(C(=O)O)C5CCC43C)C2C1(C)O (stereo not drawn) to CC(=O)[C@@H]1CC[C@]2(C(=O)O)CC[C@]3(C)C(CCC4[C@@]5(C)CC[C@H](O)C(C)(C)C5CC[C@]43C)C12 (stereo partly drawn), the “activity change, negative = cytotoxicity” value rises from -2.43% [at 25.3 µM] to -0.462% [at 25.3 µM].

Going from COc1cc(/C=C/C(=O)OC(C)(C)C(OC2OC(CO)C(O)C(O)C2O)C(=O)OCc2ccc(OC3OC(CO)C(O)C(O)C3O)cc2)ccc1O (stereo not drawn) to COc1cc(C(C)=O)ccc1O[C@@H]1O[C@H](CO[C@@H]2O[C@@H](C)[C@H](O)[C@@H](O)[C@H]2O)[C@@H](O)[C@H](O)[C@H]1O, the “activity change, negative = cytotoxicity” value falls from 0.229% [at 25.3 µM] to -0.19% [at 25.3 µM].

For CC(C)=CCC[C@](C)(O[C@@H]1O[C@H](CO[C@@H]2OC[C@@H](O)[C@H](O)[C@H]2O)[C@@H](O)[C@H](O)[C@H]1O)[C@H]1CC[C@]2(C)[C@@H]1[C@H](O)C[C@@H]1[C@@]3(C)CC[C@H](O[C@@H]4O[C@H](CO)[C@@H](O)[C@H](O)[C@H]4O[C@@H]4O[C@H](CO)[C@@H](O)[C@H](O)[C@H]4O)C(C)(C)[C@@H]3CC[C@]12C, the “activity change, negative = cytotoxicity” value was 18.4% [at 25.3 µM].

First: O=C(O)C[C@H]1CCC(=O)[C@@H]1C/C=C\CCOC1OC(CO)C(O)C(O)C1O (stereo partly drawn)
Second: COc1ccc(C(OC2OC(CO)C(O)C(O)C2O)C(C)O)cc1 (stereo not drawn)
The “activity change, negative = cytotoxicity” value of the first is lower: -3.95% [at 38.5 µM] for the first, 2.26% [at 38.5 µM] for the second.

First: C=CC1(C)CC2=CCC3C(C)(C(=O)O)CCCC3(C)C2CC1OC(C)=O (stereo not drawn)
Second: COC(=O)[C@@]1(O)C=CC[C@@H]2[C@@]3(C)C[C@@H](c4ccoc4)OC(=O)[C@H]3CC[C@]21C
The “activity change, negative = cytotoxicity” value of the first is lower: -16.8% [at 38.5 µM] for the first, 2.51% [at 38.5 µM] for the second.

In the case of COc1ccc2c(c1)OC[C@]1(O)c3cc4c(cc3O[C@H]21)OCO4, the “activity change, negative = cytotoxicity” value is reported as 6.2% [at 38.5 µM].

First: CC1CCC2(C(=O)OC3OC(COC4OC(CO)C(O)C(O)C4O)C(O)C(O)C3O)CCC3(C)C(=CCC4C5(C)CCC(O)C(C)(C(=O)O)C5CCC43C)C2C1(C)O (stereo not drawn)
Second: C=C[C@@]1(C)CC(=O)C2[C@](C)(O1)[C@@H](OC(C)=O)[C@@H](O)[C@H]1C(C)(C)CCC[C@]21C (stereo partly drawn)
The activity change, negative = cytotoxicity of the first is lower: -4.94% [at 11.6 µM] for the first, 4.53% [at 11.6 µM] for the second.

With CCn1c2ccccc2c2cc(CNC)ccc21 the Potency was “inactive”.

— PubChem BioAssay (NCATS)
